# Assay results published in PMC4336329 (PLoS ONE, 2015).
# Among all 310,000 compounds or so, about 14,000 (4.5%) showed an effect of 50% or more. Effects have a minus sign here. This is one part of a sample in which strong results are shown more often than they occur.
# Biological target: human ether-à-go-go-related gene (hERG) potassium channel (human, UniProt Q12809)
# Assay: primary screen, population patch clamp on CHO cells stably expressing hERG; higher = less effect of the substance
# 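Further: peak tail current of the secondary pulse compared with the same well before compound.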
# human ether-à-go-go-related gene (hERG) potassium channel, sequence (Q12809 whole entry, looked up): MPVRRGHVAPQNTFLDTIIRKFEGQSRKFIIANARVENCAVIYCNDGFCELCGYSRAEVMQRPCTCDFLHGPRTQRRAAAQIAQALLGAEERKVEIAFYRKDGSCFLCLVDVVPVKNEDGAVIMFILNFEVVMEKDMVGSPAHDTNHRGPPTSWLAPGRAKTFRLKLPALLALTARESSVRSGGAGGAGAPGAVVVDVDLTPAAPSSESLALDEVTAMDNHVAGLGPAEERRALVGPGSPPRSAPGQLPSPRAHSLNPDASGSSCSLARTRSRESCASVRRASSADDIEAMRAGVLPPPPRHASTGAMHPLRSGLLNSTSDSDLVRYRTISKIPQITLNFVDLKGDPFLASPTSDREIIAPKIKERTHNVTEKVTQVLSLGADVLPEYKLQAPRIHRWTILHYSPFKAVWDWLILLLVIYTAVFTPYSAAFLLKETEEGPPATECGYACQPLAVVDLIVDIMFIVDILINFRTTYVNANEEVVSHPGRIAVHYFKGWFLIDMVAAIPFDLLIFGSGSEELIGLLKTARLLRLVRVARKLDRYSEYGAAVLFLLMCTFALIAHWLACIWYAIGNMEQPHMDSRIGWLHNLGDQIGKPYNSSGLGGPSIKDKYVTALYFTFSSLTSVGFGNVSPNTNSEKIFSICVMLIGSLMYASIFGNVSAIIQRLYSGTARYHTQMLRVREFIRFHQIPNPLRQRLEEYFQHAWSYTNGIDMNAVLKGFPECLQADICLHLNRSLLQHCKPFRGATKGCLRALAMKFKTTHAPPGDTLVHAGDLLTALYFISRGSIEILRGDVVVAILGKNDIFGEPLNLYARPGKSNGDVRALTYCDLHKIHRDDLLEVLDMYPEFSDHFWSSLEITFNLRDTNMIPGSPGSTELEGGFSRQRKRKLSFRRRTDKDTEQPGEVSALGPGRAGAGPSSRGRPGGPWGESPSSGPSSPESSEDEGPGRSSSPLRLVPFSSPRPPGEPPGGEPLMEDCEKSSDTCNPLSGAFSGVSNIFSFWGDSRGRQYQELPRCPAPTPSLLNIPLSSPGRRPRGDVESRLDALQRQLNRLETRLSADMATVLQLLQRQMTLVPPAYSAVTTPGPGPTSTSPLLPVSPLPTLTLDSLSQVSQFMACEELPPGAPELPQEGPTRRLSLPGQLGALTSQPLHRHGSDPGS
row,Compound,"hERG current change (%, negative = inhibition) at 10uM [%]"
1,Cc1cnc(NC(=O)CSc2ccccc2)s1,3.88
2,N=c1c(C(=O)NC2CCCCC2)cc2c(=O)n3ccccc3nc2n1Cc1ccco1,-77
3,CCOc1[nH]n(-c2ccccc2)c(=O)c1C=NCc1ccncc1,-50
4,Cc1ccc(C(=O)NNC(=O)CSc2nnc(-c3ccncc3)n2C)cc1,24.9
5,CS(=O)(=O)Nc1ccccc1C(=O)N1CCOCC1,16.4
6,CCCCC(CC)C(=O)Nc1cc(C(=O)NCc2ccc(C)cc2)ccc1N1CCC2(CC1)CC(c1ccccc1)=NO2 (centres unmarked),2.86
7,C[C@@H](C(=O)NC1CCN(Cc2ccccc2)CC1)N1C(=O)N2CCc3c([nH]c4ccccc34)[C@@]2(C)C1=O,-77.8
8,O=C(Nc1ccc(F)cc1)c1ccc(S(=O)(=O)N2CCOCC2)o1,-13.1
9,COc1ccccc1C(=O)NCC(=O)Nc1ccccc1,5.97
10,CCN(CC)c1ncnnc1-c1ccccc1,15.9
11,CC(Oc1cccc2c1OC(C)(C)C2)C(=O)O (centres unmarked),-5.47
12,COc1ccc(CN2CCN(Cc3cc4ccccc4o3)CC2CCO)c(F)c1 (centres unmarked),-60.9
13,O=S(=O)(c1cc(C(F)(F)F)ccc1Cl)N1CCN(c2ccccn2)CC1,-26.3
14,O=C(CCNC(=O)c1ccccc1)OCN1C(=O)c2ccccc2C1=O,-5.38
15,Cc1cc(C)c(NC(=S)N(CCc2ccncc2)C(C)C)c(C)c1,-8.82
16,COc1ccc(C(CNC(=O)c2ccccc2C)N2CCCC2)cc1 (centres unmarked),-16.2
17,CCN1CCN(C(=O)C2CCN(Cc3nc(-c4cccc(Cl)c4)oc3C)CC2)CC1,-42.9
18,O=C(Cc1ccccc1)Nc1scc(-c2ccccc2)c1C(=O)N1CCOCC1,-57.4
19,CCOc1cc(/C=N/O)ccc1OS(=O)(=O)c1ccc(C)cc1,-5.21
20,CSc1cccc(CN2CCCC(C(=O)Nc3cccc(-n4cccn4)c3)C2)c1 (centres unmarked),-28.6
21,CCC1C(=O)C(C)(C)C(=O)OC1c1ccc([N+](=O)[O-])cc1 (centres unmarked),-7.26

row,Compound,"hERG current change (%, negative = inhibition) at 10uM [%]"
1,Cc1cc(C)c(NC(=S)NC(=O)c2c(Cl)c(C)nn2C)c([N+](=O)[O-])c1,12.2
2,CCC(C)(C)n1nnnc1C(c1ccccc1OC)N1CCSCC1 (centres unmarked),-24.1
3,Cc1ccc(Cn2nnc3c(=O)n(CC(=O)c4ccccc4)cnc32)cc1,-0.591
4,COC(=O)c1cc(OC)c(OC)cc1NCC(=O)Nc1cccc(C(F)(F)F)c1,13.8
5,CCN1CCN(CC(O)COCCOc2ccc(Br)cc2)CC1.Cl (centres unmarked),-12.3
6,O=C(Cn1cc([N+](=O)[O-])cn1)Nc1nc2ccccc2s1,-74.6
7,CC(C)(C)NC(=O)C(c1ccc(O)cc1)N(C(=O)CCC(=O)Nc1ccccn1)c1ccc(F)cc1 (centres unmarked),8.1
8,CC1=C(C(=O)OC(C)C)C(c2cncc(-c3ccc(F)cc3)c2)C(C#N)=C(N)O1 (centres unmarked),-28.6
9,O=C(NCCO)c1ccc(Oc2ccc(C(F)(F)F)cc2[N+](=O)[O-])cc1,-0.131
10,Cn1c(=O)c(C(=O)CN2CCN(Cc3ccc4c(c3)OCO4)CC2)c(N)n(Cc2ccccc2)c1=O,-66.8
11,CCOc1ccc(NC(=S)NCCCc2ccccc2)cc1,-12.4
12,CN1CCN(c2ccccc2NC(=O)c2ccc([N+](=O)[O-])cc2Cl)CC1,-34.9
13,O=C(c1ccc(OC2CCN(Cc3ccccn3)CC2)cc1)N1CCCCCC1,-14.9
14,COc1cccc(NC(=O)CCN2CCN(c3ccccc3F)CC2)c1,-12
15,Cc1ccnc(NC(=S)NC(=O)c2ccco2)c1,-10.3
16,Cn1ccnc1/C(=N\NC(=O)c1ccc(O)cc1)c1cccc([N+](=O)[O-])c1,-22.7
17,Cc1cccc(C(=O)N2CCC(N3CCC(C(=O)N4CCOCC4)CC3)CC2)c1,-9.81
18,COc1ccc(CNC(=O)CCCOc2cc(=O)n(C)c3ccccc23)cc1,-19.2
19,Cc1ccc(C2=NN(CCC(=O)NCCCN3CCOCC3)C(=O)CC2)cc1,-52.3
20,Cc1cc(C)c2c(c1)c(C)cc1nnc(SCC(=O)c3cccs3)n12,-2.98
21,O=C(Nc1ccc2c(c1)OCO2)c1ccc(CN2CCOCC2)cc1,10.1

row,Compound,"hERG current change (%, negative = inhibition) at 10uM [%]"
1,Cc1ccc(Cl)c(OCCN2CCc3ccccc3C2)c1.Cl,-9.17
2,c1ccc(N2CCN(Cc3nc4ccccc4[nH]3)CC2)nc1,9.64
3,COC(=O)C1C2c3ccccc3OC1(C)N=c1s/c(=C/c3cn(C)nc3C)c(=O)n12 (centres unmarked),11.2
4,O=C(CSc1ccc2nnc(-c3ccc(F)cc3)n2n1)N1CCCc2ccccc21,-16
5,Cc1ccc(C)c(NS(=O)(=O)c2ccc(NC(=O)CSc3ccc(Cl)cc3)cc2)c1,17.8
6,CC1CN(CC(=O)Nc2cccc(C(=O)Nc3cccc(C(F)(F)F)c3)c2)CC(C)O1 (centres unmarked),-54.3
7,C=CCn1c(O)c(N=Nc2c(C)n(C)n(-c3ccccc3)c2=O)c(=O)[nH]c1=S,-1.57
8,CCOc1ccc(OCC(O)CNC2CCN(Cc3ccccc3)CC2)cc1.O=C(O)C(=O)O (centres unmarked),-62.8
9,CCc1ccc(OCC(O)CN2CCCC2)cc1.Cl (centres unmarked),-13.8
10,COc1ccccc1N1CCN(CC(=O)c2ccc(F)cc2)CC1.Cl,15.7
11,COC(=O)CC1SCCNC1=O (centres unmarked),9.08
12,COc1ccc(NC(=O)C2C3C=CC4(O3)C2C(=O)N(CCN2CCCCC2C)C4C(=O)NC2CCCC(C)C2C)cc1 (centres unmarked),-22.4
13,CC(C)CNC(=O)c1cccc(NC(=O)COc2ccc([N+](=O)[O-])cc2)c1,-57.4
14,CC(=O)Nc1ccc(SC[C@H](Cc2ccccc2)N2CC[C@@H](C)CCC2=O)cc1,-8.11
15,Cc1cccc(CN2CCN(CC(C)C)C(CCO)C2)n1 (centres unmarked),17.7
16,O=C(c1cccs1)N1CCN(c2nc3c(F)cc(F)cc3s2)CC1,-50.1
17,CC(=O)N1c2ccc(S(=O)(=O)NCCC(=O)NCCc3cccc(C)c3)cc2CC1C (centres unmarked),-4.31
18,COc1ccccc1CC(=O)N(CCC1=CCCCC1)c1c(N)n(Cc2ccccc2)c(=O)[nH]c1=O,-12
19,Cc1cc(C)c(CN2CCC(CO)(CCOc3ccccc3)CC2)cc1C,-65.2
20,CS(=O)(=O)NCCCNc1ccc(C(F)(F)F)cc1[N+](=O)[O-],-35.1
21,CCNC(=O)NC(=O)C(C)N1C(=O)NC(c2ccccc2)(c2ccccc2)C1=O (centres unmarked),-43.6

row,Compound,"hERG current change (%, negative = inhibition) at 10uM [%]"
1,Cc1ccc(S(=O)(=O)N(C)CC(=O)O/N=C(\N)c2ccc([N+](=O)[O-])cc2)cc1,-45.9
2,COC(=O)c1ccccc1NC(=O)c1nc2nc(C)cc(C(F)F)n2n1,-5.65
3,CC(=O)c1sc(N2CCOCC2)nc1-c1ccccc1,-6.27
4,CCOP(=O)(OCC)C(Nc1ccc([N+](=O)[O-])cc1)c1ccc(Cl)cc1 (centres unmarked),-76
5,CCCCCC(=O)N1CCN(S(=O)(=O)c2ccc3c(c2)OCCCO3)CC1,-18.7
6,C=CCn1c(SCc2ccccc2)nc2scc(-c3ccc(C)o3)c2c1=O,8.76
7,C=CCn1c(Cc2csc(N)n2)nnc1SCC(=O)OCC,-0.614
8,CC(=O)N1CCN(S(=O)(=O)c2cccc(C(=O)N(Cc3ccccc3)c3cccc(C)c3)c2)CC1,-27.4
9,O=C(Cn1ncc2c1-c1ccccc1OC2)N1CCN(Cc2ccccc2)CC1,-68.5
10,OC(COc1ccc2cc(Br)ccc2c1)CN1CCOCC1 (centres unmarked),-48.4
11,CCOC(=O)c1c(-c2ccc(C)o2)csc1NC(=O)COC(=O)c1cccs1,-12
12,CC(C)C(=O)N(Nc1nc2ccccc2s1)C(=O)C(C)C,-0.224
13,CCC(C)N1CC23C=CC(O2)C(C(=O)OCc2ccccc2)C3C1=O (centres unmarked),5.54
14,COc1ccc(NC(=O)c2ccc(-c3ccc(-c4noc(C)n4)cc3C)cc2)cc1N1CCN(C)CC1.Cl,-76
15,O=Cc1ccc2oc3nc4n(c(=O)c3c(=O)c2c1)CCCS4,-35.7
16,COC(=O)Cn1cc(C(=O)c2ccccc2F)c2ccccc21,-1.29
17,CN(C)CCCNC(=S)Nc1ccc(Oc2ccccc2)cc1,-3.24
18,CN(Cc1cnn(C)c1)C(=O)C1CCC(=O)N(Cc2ccc(Cl)cc2)C1 (centres unmarked),-9.64
19,CCCCN1C(=O)C(=O)N(CC(=O)N2N=C3/C(=C/c4ccco4)CCCC3C2c2ccco2)C1=O (centres unmarked),-75
20,O=C(O)c1c2c(nc3ccc(S(=O)(=O)N4CCC(C(=O)NC5CCCC5)CC4)cc13)CCCCC2,9.65
